UDG counterscr: UDG inhibition counter-screen | Potency, µM (titrated, usually from 115 µM), actives largely listed as inhibitors | 91,000 compounds, 0.14% hits | AID 1347430 | FRET deamination/UDG coupled assay, UDG read, 4 h; further: nearly all actives have a fitted effect of over 65% in size
AID inhibitor: blocks human AID cytidine deaminase activity. Q9GZX7. AID deamination FRET fluorescence, UDG-coupled, 4 h. Potency, µM (titrated, usually from 115 µM), most hits filed as inhibitors. 91,000 compounds, 0.32% hits; further: nearly all actives have a fitted effect of over 25% in size
Target sequence (Q9GZX7 whole entry, looked up): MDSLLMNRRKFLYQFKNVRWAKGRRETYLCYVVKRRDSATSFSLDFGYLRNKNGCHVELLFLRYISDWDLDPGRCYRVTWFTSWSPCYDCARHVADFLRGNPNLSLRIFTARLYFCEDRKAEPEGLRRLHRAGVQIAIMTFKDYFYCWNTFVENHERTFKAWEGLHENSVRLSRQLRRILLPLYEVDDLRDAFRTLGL
Each line names hits and unclear results; the compound was inactive in the other large screens. A selection: hits, their analogues and other compounds. The true share with any hit is near 0.47%. The call rests on the fitted dose curve; in most records, active means well fitted curve in the direction sought with a large enough effect; inconclusive means small, poorly fitted or top-dose-only effect, or another doubt; inactive means no such curve, though single readings can be large; an effect the other way counts as inactive or inconclusive.

O=S1(=O)c2ccccc2N(Cc2ccc(F)cc2)c2ccccc21	AID inhibitor inconclusive
Cc1ccc2nc(Cl)c3cc(C(=O)N4CCCCC4C)sc3c2c1 (stereo unspecified)	AID inhibitor inconclusive
CCOC(=O)C(NC(=O)NC)C(F)(F)F (stereo unspecified)	none
Oc1ccc(N=Cc2ccccc2OCc2ccccc2)cc1	UDG counterscr inconclusive, AID inhibitor 14µM
CCc1ccc(NC(=O)C2CCCN(S(=O)(=O)c3ccc(F)cc3)C2)cc1 (stereo unspecified)	none
CCSc1nc2sc3c(c2c(=O)n1-c1ccc(C)c(Cl)c1)CCN(C(C)=O)C3	UDG counterscr inconclusive
COc1ccc(S(=O)(=O)N2CCn3cccc3C2c2ccc(C)cc2)cc1C (stereo unspecified)	UDG counterscr 79µM
Cc1ccc(S(=O)(=O)Cc2ccc(C(=O)N3CCN(c4cccc(C)c4C)CC3)o2)cc1	AID inhibitor inconclusive
CC1CCN(S(=O)(=O)c2ccc(NC(=O)C3CC(=O)N(CCc4ccc(F)cc4)C3)cc2)CC1 (stereo unspecified)	UDG counterscr 89µM
Cn1cc(C(=O)NC2CCN(Cc3nnc(C(C)(C)C)o3)CC2)cn1	none
CCc1ccc(NC(=O)c2cnn3c2NC(C(=O)O)=CC3c2cc(OC)ccc2OC)cc1 (stereo unspecified)	none
C(=Nc1ccccc1)c1ccccc1OCc1ccccc1	none
COc1cccc(C2CC(=O)Nc3nc(N)sc32)c1OCC(C)C (stereo unspecified)	AID inhibitor 40µM
O=C(NCc1ccccc1)NC(NC(=O)c1ccccc1)(C(F)(F)F)C(F)(F)F	none
O=Cc1cc(Cc2ccccc2Cl)cc(Br)c1O	AID inhibitor 35µM
FC(F)(F)c1cccc(-n2nnnc2C2(N3CCOCC3)CCCC2)c1	UDG counterscr 89µM
CN(C(=O)c1nc(-c2cccc(F)c2)n2c1CCCCC2)c1ccccc1F	none
O=[N+]([O-])c1cc(N=Cc2cccnc2)cc2ccc3ccccc3c12	none

High-throughput results: PubChem BioAssay, National Center for Advancing Translational Sciences (NCATS)
